This assay deals with Schistosoma mansoni schistosomula (LE). The assay is described as follows: XTT viability relative to DMSO control; higher = more viable (less active). To be noted: 72 h; 10 µM. As to the method: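 XTT/PMS was then added for a further 24 h (72 h total) and A450 was read. % viability = (sample - heat-killed control)/(DMSO control - heat-killed control) x 100, from duplicate wells in two independent experiments.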
As to `Clc1ccc(-n2cc(COc3ccnc4ccccc34)nn2)cc1`, the XTT viability is 103%.

`CC(C)(C)OC(=O)N1CCN(c2cc(-c3ccc(Oc4ccccc4)cc3)n[nH]2)CC1`: the XTT viability was 66.1%.

Regarding `O=C(NCc1ccoc1)N1CCN(Cc2ccc3c(c2)OCO3)CC1`, the XTT viability turned out to be 76.2%.

Regarding `CCN(CC)C(=O)N1CCN(C)CC1`, the XTT viability came to 95.5%.

For the compound `Cn1c(=O)c2c(S(C)(=O)=O)snc2n(C)c1=O`, the XTT viability was -0.448%.

Regarding `COc1ccc2nc(C)cc(OCC(=O)Nc3ccccc3OC)c2c1`, the XTT viability turned out to be 108%.

As to `NC(=O)c1cc(-c2ccsc2)ccc1OCCOc1ccccc1`, the XTT viability is 89.5%.

Regarding `CC(=O)N1CCN(c2ccc(Oc3ccc(Cl)cc3O)cc2)CC1`, the XTT viability amounted to 89.7%.

On to `Cc1nn2c(=O)c3c([nH]c2c1-c1ccc(Cl)cc1)CCCC3`, for which the XTT viability came out at 101%.

`Cc1ccc(S(=O)(=O)N2CCN(C(=O)c3cc(-c4ccccc4)[nH]n3)CC2)cc1`: the XTT viability worked out at 82.6%.

On to `OC[C@H]1O[C@@H](n2c3ccc(Cl)cc3c3c(-c4cc5ccccc5o4)ncnc32)C(O)[C@H]1O` (stereo not given in full), for which the XTT viability came to 93.9%.

In the case of `CC(=O)NC[C@@H]1CN(c2ccc(N3CCOCC3)c(F)c2)C(=O)O1`, the XTT viability worked out at 94.2%.

In the case of `COc1ccccc1OCCCCn1c(C2CC2)nc2ccccc21`, the XTT viability came out at 76%.

Take `CNC(=O)c1cc(S(=O)(=O)N2CCN(c3ccccn3)CC2)cs1`: the XTT viability came out at 73.4%.

Take `NCCCC(N)(C(=O)O)C(F)F` (stereo not given): the XTT viability came out at 87.1%.

As to `NC(CC(=O)c1ccc(Cl)cc1Cl)C(Cl)(Cl)Cl` (stereo not given), the XTT viability amounted to 69.2%.

As to `CCOC(=O)c1noc(N)c1-c1ccccc1`, the XTT viability stood at 94.1%.

For `CC(C(=O)Nc1ccc2oc(-c3ccncc3)nc2c1)c1ccccc1` (stereo not given), the XTT viability was 89.9%.

With `CC(C)C(NC(=O)Cc1cccc2ccccc12)C(=O)Nc1cccc(C#N)c1` (stereo not given), the XTT viability was 68.8%.

As to `CNC(=O)C1Cc2ccccc2N1C(=O)Cc1ccc(F)cc1` (stereo not given), the XTT viability worked out at 84.2%.

On to `CCCNC(=O)N1CCC2(CC1)CC(=O)c1cc(C)ccc1O2`, for which the XTT viability was determined as 102%.

With `CC(C)(C)n1nc(Cc2ccc(F)c(Cl)c2)c2c(N)ncnc21`, the XTT viability amounted to 98.7%.

Consider `C[C@H](c1ccc2c(c1)CCCC2)N(C)c1ncc2c(N)nc(N)nc2n1`, for which the XTT viability came to 39.1%.

Regarding `CC(C)(C)c1cnc(NC(=O)c2ccccc2O)s1`, the XTT viability is 79.9%.

For the compound `O[C@@H](c1cc(C(F)(F)F)nc2c(C(F)(F)F)cccc12)[C@H]1CCCCN1`, the XTT viability is -0.139%.

On to `Clc1ccc(CN2CCN(C3=NCCN3)CC2)cc1Cl`, for which the XTT viability was determined as 81.9%.

Turning to `Cc1nc(-c2ccccn2)nc(NCCc2ccc(S(C)(=O)=O)cc2)c1Cl`, the XTT viability is 66.9%.

As for `CCc1ccc(S(=O)(=O)Nc2cc(CN3CCN(CCC(C)C)CC3)ccc2C)cc1`, the XTT viability worked out at 85.8%.

With `CCc1c(C)nc(-n2nc(C)cc2NC(=O)c2ccccc2SC)[nH]c1=O`, the XTT viability is -1.13%.

As to `O=C(C1CCN(c2nnnn2-c2ccccc2)CC1)N1CCc2ccccc2C1`, the XTT viability is 117%.

`O=C1[C@@H](Oc2ccccc2)[C@@H](c2ccc(Cl)cc2)N1CCn1cnc2c(NCc3ccccc3)ncnc21`: the XTT viability is 68.1%.

Turning to `Cc1cc2ccccc2n1CC(=O)N1CC(C(=O)N2CCCCC2)Oc2ccccc21` (stereo not given), the XTT viability came out at 71.5%.

Regarding `CC(C)(C)n1nc(Cc2cccc3ccccc23)c2c(N)ncnc21`, the XTT viability was determined as 85.5%.

For the compound `N#CCN(CCCCN1CCN(c2ccc(F)cc2)CC1)C(=O)OCc1ccccc1`, the XTT viability was found to be 118%.

`Nc1ncnc2c1ncn2[C@@H]1O[C@H](COS(=O)(=O)NC(=O)c2ccccc2O)[C@@H](O)[C@H]1O`: the XTT viability worked out at 113%.

Turning to `CNC(=O)CNc1nc(-c2ccccn2)nc2scc(-c3ccccc3)c12`, the XTT viability is 90%.

For the compound `COC(=O)c1c(NC(=O)c2cc3ccccc3oc2=O)sc2c1CCN(Cc1ccccc1)C2`, the XTT viability came out at 76.3%.

Regarding `Brc1cncc(-c2cc(NCCCn3ccnc3)nc(-c3ccccc3)n2)c1`, the XTT viability is 12.9%.

Consider `O=C(NCCN1CCCC1)c1cc(NCCN2CCOCC2)nc2ccc(Cl)cc12`, for which the XTT viability is 146%.

As to `O=C(NC1=NCCS1)c1sc2cc(F)ccc2c1Cl`, the XTT viability was determined as 81%.

For the origin of these results see the supplement of paper PMC6805474.
